# TRHR enhancer – allosteric enhancers of human TRH receptor; P34981; TRHR cells, fluo-8 calcium fluorescence, EC20 TRH enhancement; enhancement, % at 2 µM; hit rate 0.66% among 360,000; AID 493056; in the data active = enhancement above about 30%
#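 Enhancer read-out: after compound pinning and an initial kinetic agonist-mode read, an EC20 of TRH (10 nM final) was injected and fluo-8 calcium signal (Ex 480/Em 530) followed at 1 s/cycle for 100 cycles in TRHR-expressing cells.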
# TRPML1 blocker – inhibitors of human TRPML1 channel; Q9GZU1; TRPML1-inducible cells, Ca2+ dye fluorescence, FDSS; hits give low values; inhibition of EC80 agonist-evoked calcium signal; activity change, negative = inhibition, % (test concentration not listed); hit rate 0.02% among 390,000; in the data active = activity change below about -50%; inconclusive = between about -30% and that limit;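 also: stimulus is agonist 54-4 at its EC80 concentration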
# Target sequence (Q9GZU1 whole entry, looked up): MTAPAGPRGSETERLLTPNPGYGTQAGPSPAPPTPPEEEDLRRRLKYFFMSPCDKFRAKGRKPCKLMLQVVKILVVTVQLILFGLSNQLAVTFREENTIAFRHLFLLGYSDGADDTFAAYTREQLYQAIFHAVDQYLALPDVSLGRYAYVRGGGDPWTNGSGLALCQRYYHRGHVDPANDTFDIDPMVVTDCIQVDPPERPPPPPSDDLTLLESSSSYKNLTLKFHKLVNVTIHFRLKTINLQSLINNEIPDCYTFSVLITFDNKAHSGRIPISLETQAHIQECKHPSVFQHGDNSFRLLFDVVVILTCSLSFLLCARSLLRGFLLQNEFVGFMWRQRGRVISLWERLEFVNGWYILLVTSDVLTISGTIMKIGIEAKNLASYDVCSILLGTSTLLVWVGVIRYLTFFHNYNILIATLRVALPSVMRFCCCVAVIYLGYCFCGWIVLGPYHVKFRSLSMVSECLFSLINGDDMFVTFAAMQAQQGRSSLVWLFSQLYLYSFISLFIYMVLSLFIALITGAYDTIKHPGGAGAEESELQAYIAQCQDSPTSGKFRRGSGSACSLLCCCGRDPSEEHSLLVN
#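 TRPML1-DL cells, Tet-induced overnight (~16 h, 37 °C) at 1,500 cells/well, were loaded with Ca8 no-wash dye plus quencher for 45-90 min at room temperature. Compounds were pinned during FDSS kinetic reading; agonist 54-4 at EC80 (4 uM final) then added.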
# TRHR agonist – agonists of human TRH receptor; P34981; TRHR cells, calcium flux fluo-8, FDSS agonist mode; activation, % at 2 µM; hit rate 0.18% among 360,000; AID 493084; in the data active = activation above about 30%
#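 TRHR-expressing cells, plated overnight in medium with 10% serum, were loaded with fluo-8 calcium dye at room temperature. After a 10 s baseline, library compound was pin-added and calcium release was recorded kinetically (ex 480/em 530) as agonist response.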
# TRPML1 agonist – agonists of human TRPML1 channel; Q9GZU1; TRPML1-expressing cells, Ca2+ dye fluorescence, FDSS; activation, % (no concentration beside the values); hit rate 0.12% among 410,000; in the data active = activation above about 50%; inconclusive = mostly about 30% to 49%
#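 In this qHTS format, compounds were pin-transferred onto Ca8-dye-loaded TRPML1-DL cells induced with Tet overnight, and intracellular Ca2+ fluorescence was recorded kinetically for 110 s after a 10 s baseline. A subsequent 4uM final 54-4 (EC80) addition followed by a second 110 s read served as the antagonist phase.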
# PTHR1 agonist – activates the human parathyroid hormone receptor PTHR1. Q03431. HEK293 GP2 PTHR1 cells, GloSensor cAMP luminescence, 1 h. Potency, µM (doses to about 115 µM), usual class: activators. hit rate 0.075% among 410,000. AID 743266; also: nearly all actives have a fitted effect of over 55% in size
#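 HEK-293-derived GP2 cells expressing PTHR1 and a GloSensor cAMP reporter, 3,000/well, plated overnight, given luciferin plus IBMX (each 0.5 mM as added) for 1 h at 37 °C, then compound for 1 h at 37 °C. Luminescence was read after 15 min at room temperature.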
# GLP1R cytotox – cytotoxic in the GLP-1 receptor inverse agonist counter-screen. HEK293 cAMP-luciferase reporter cells, luminescence, 24 h. Potency, µM (top dose mostly 38.3 µM), most hits filed as inhibitors. hit rate 0.13% among 410,000. AID 624418;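 also: loss of luciferase light is scored as toxicity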
#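 Step one: seed cells (200 cells/uL, DMEM with 10% Nu serum, 1% pen-strep). Step two: 12-hour incubation at 37 deg C. Step three: pin 23 nL compound, incubate 24 hr. Step four: add luciferase reagent, read luminescence 12 min later.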
# A number is an active result; i = inactive; ? = inconclusive; nt = no result given. In the library only some 0.93% were active in any assay of this set; here they are far more common. Unless noted, calls follow the shape of the dose curve; as a rule, active = well fitted curve in the direction sought with a large enough effect; inconclusive = small, poorly fitted or top-dose-only effect, or another doubt; inactive = no such curve, though single readings can be large; an effect the other way counts as inactive or inconclusive.
SMILES,TRHR enhancer,TRPML1 blocker,TRHR agonist,TRPML1 agonist,PTHR1 agonist,GLP1R cytotox
CN1CCN(NC(=O)Nc2ccc(F)cc2)CC1,i,i,i,i,i,i
NCCCN(Cc1ccc(Cl)c(Cl)c1)c1ccc(Br)cn1,nt,nt,nt,i,nt,nt
Nc1cccc2c1C(=O)N(C(=O)/C=C/c1cccc(F)c1)C2=O,30.9,i,i,i,i,i
Cc1cnc2ccccc2c1/C=C/c1ccc(N)cc1,nt,nt,nt,i,nt,nt
CN(C)CCCNC(=O)c1cc(C(=O)Cc2ccccc2)c[nH]1,34,i,i,i,i,i
Cc1cccc2cncc(OCc3nnc(SC(F)F)n3C)c12,40.9,i,i,i,i,i
CC(=O)N/C(=C/c1ccccc1)c1sc2ccccc2[n+]1CCCCI,nt,nt,nt,i,nt,nt
C=CCNC(=O)c1cnn2c1NC(=C)C=C2C,nt,nt,nt,i,nt,nt
Cc1oc(-c2ccccc2)nc1Cn1c(=O)cc(-c2ccccc2)c2c(C)nn(C)c21,i,i,i,i,i,i
COc1cccc(NC(=O)c2cc3cccc(OC)c3o/c2=N\O)c1,i,nt,i,nt,nt,nt
COc1cc2nc(N3CCN(C)CC3)nc(NC(C)C)c2cc1OC,nt,nt,nt,i,nt,nt
Cc1ccc(C2CCN(C(=O)c3cnn(-c4ccc(C)cc4)c3C3CCN(C(=O)OC(C)(C)C)CC3)C2)cc1 (centres undefined),i,i,i,i,i,i
NS(=O)(=O)c1ccc(CCNC(=O)C(=O)c2cn(CC(=O)N3CCOCC3)c3ccccc23)cc1,34,i,i,i,i,i
CCOc1ccc(/C=C/C2=CC(C)(C)NC(=S)N2)cc1,i,i,i,i,i,5.62µM
COc1ccc(CCNC(=O)C(=O)Nc2ccc(C)c(C)c2)cc1,32,i,i,i,i,i
Cc1cc2oc3c(c(=O)c2cc1C)C(c1ccc(F)cc1)N(CCCN1CCOCC1)C3=O (centres undefined),37.1,i,i,i,i,i
Cc1cc2c(s1)c1cnn(Cc3ccc(C)c(F)c3F)c(=O)c1n2C,i,nt,i,nt,nt,nt
Cc1ccccc1Nc1nc(C#N)nc(NC2CCCC2)n1,i,nt,i,nt,nt,nt
S=C(NCCCc1cnc[nH]1)NCCCN(CCc1ccc(Cl)cc1)c1ccc(Br)cn1,nt,nt,nt,i,nt,nt
COc1cc2nc(Cl)nc(NC(C)C)c2cc1OC,nt,nt,nt,i,nt,nt
CN1C(=O)/C(=C\c2ccc(N(C)C)cc2)OC1=S,i,i,203.5,82.3,i,i
O=[N+]([O-])c1ccccc1S(=O)(=O)Nc1ccc(-c2ccc3nncn3n2)cc1,i,i,i,i,?,i
COC(=O)c1ccc(/C=C/C(=O)c2ccc(OC)c(OC)c2)cc1,35.5,i,i,i,i,?
COc1ccc(OC)c2nc3c(C(=O)NCCN(C)C)cccc3nc12,nt,i,nt,i,i,7.08µM
CN(C)CCNC(=O)C(=O)Nc1ccc2c(c1)N(S(=O)(=O)c1cccs1)CCC2,i,i,i,i,i,4.5µM
SMILES,TRHR enhancer,TRPML1 blocker,TRHR agonist,TRPML1 agonist,PTHR1 agonist,GLP1R cytotox
O=C(C[n+]1cccc2cccc(O)c21)c1ccc2ccccc2c1,nt,nt,nt,i,nt,nt
Cc1cc2c(s1)c1cnn(Cc3c(F)c(F)c(C)c(F)c3F)c(=O)c1n2C,i,nt,i,nt,nt,nt
Cc1ccccc1OCC(=O)NNC(=O)CCc1ccccc1,32,i,i,i,i,i
CC1=CC(C)(C)NC(=S)N1C(C)c1ccccc1 (centres undefined),i,nt,i,nt,i,10µM
Oc1ccccc1-c1nc(NC2CCCC2)c2ccccc2n1,31,nt,i,nt,i,i
COc1cccc(NC(=O)CCC(=O)Nc2cccc(OC)c2)c1,i,i,i,i,i,i
C=C1C=C(C(F)F)n2ncc(C(=O)NCc3ccccc3)c2N1,nt,nt,nt,i,nt,nt
O=Cc1ccc(I)cc1,nt,nt,nt,i,nt,nt
CN(C)S(=O)(=O)N1CCN(c2ccccc2Cl)CC1,i,i,i,i,i,i
O=C(O)c1ccc(Nc2nc3ccccc3n3cnnc23)cc1,i,i,i,i,i,i
C/C(=N\Nc1ccc([N+](=O)[O-])cc1[N+](=O)[O-])c1ccc(-n2nncc2C(C)(C)C)cc1,i,i,i,76,i,?
O=[N+]([O-])c1cccc(-c2nn(-c3ccccc3)cc2CO)c1,i,i,i,i,i,i
C=C1C=C(C(F)F)n2ncc(C(=O)NCc3ccccc3OC)c2N1,nt,nt,nt,i,nt,nt
Cn1cc(S(=O)(=O)c2ccccc2)c(=O)c2cc(F)c(N3CCN(c4ccc(F)cc4)CC3)cc21,i,i,i,i,60.9µM,i
CCCN1CNc2c(c(=O)[nH]c(=S)n2CCc2ccc(C)cc2C)C1,nt,nt,nt,i,nt,nt
Cc1cc2nc3c(=O)n(C4CCCCC4)c(=O)[nH]c3nc2cc1N,i,i,119.2,86.8,i,i
CC1CCC(N2CC(=O)N(C3CCCCC3)C(c3ccc(F)cc3)C2=O)CC1 (centres undefined),i,i,i,i,i,i
COc1ccc(Br)cc1C1NC(c2ccc3c(c2)OCO3)=CC(c2ccccc2O)N1 (centres undefined),nt,nt,nt,i,nt,nt
CC(C)(C)c1ccc(OCc2ccc(C(=O)Nc3cccnc3)o2)cc1,38,i,i,i,i,i
Cc1nnsc1C(=O)N/N=C/c1ccc2ccccc2c1O,i,i,65.2,?,i,i
CCc1cc(C(=O)/C=C/c2cc3c(cc2C)OCCO3)c(O)cc1O,nt,nt,nt,i,nt,nt
Cc1ccc(NC(=O)CSCc2ccco2)cc1,i,i,i,i,i,i
CC1=C(C(=O)N2CCN(c3ccc(Cl)cc3)CC2)C2(CCC(C)CC2)OC1=O (centres undefined),50,i,i,i,i,i
Cc1nc(N/N=C/c2ccccn2)sc1C,i,i,i,i,i,3.55µM
CC1=CC(C)(C)N2C(=O)C3(C(C#N)=C(N)Oc4cc(O)ccc43)c3cccc1c32 (centres undefined),32.1,i,i,i,i,i
CC(=O)NC(Cc1ccc(Cl)cc1)C(=O)NCC(N)C(=O)c1ccccc1 (centres undefined),nt,nt,nt,i,nt,nt
CN(C)S(=O)(=O)c1ccc(NC(=O)CN2CCCC2c2ccc3c(c2)OCCCO3)cc1 (centres undefined),i,i,i,i,i,i
O=C(Nc1ccccc1Sc1ccccc1)c1cnn2c1NC(=C1CC1)C=C2C(F)F,nt,nt,nt,i,nt,nt
CCc1cccc(NC(=O)Cn2c(C(=O)OC)cc3occc32)c1,36.5,i,i,i,i,i

# Source: PubChem (National Center for Advancing Translational Sciences (NCATS))
